Screening data deposited in PubChem by National Center for Advancing Translational Sciences (NCATS).
CHX counter: counter-screen for Shiga toxin inhibitors: cycloheximide protein synthesis inhibition. cell reporter, cycloheximide protein synthesis inhibition counterscreen. max response, %. 300,000 tested, 12% active. AID 2314; in the data active = max response mostly above about 13%, no sharp cut-off; inactive = mostly below about 14%; note: read at 38.3 µM for the half of the compounds with a filed dose; 0% is about no effect
Pf growth 96h: P. falciparum growth inhibition at 96 hours; P. falciparum luciferase reporter growth, 96 h; Potency, µM (top dose mostly 28.7 µM), inactives show at the highest dose activity change, negative = inhibition, hits mostly inhibitors; 320,000 tested, 6.9% active; note: potency is the fitted concentration of half-maximal effect; % is set by controls: 0 for no effect and ±100 for the full control effect
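Infected RBCs, 2% Hct / 0.05% parasitemia final; luciferase-reporter P. falciparum; cpd 96 h, 37 C, 5% CO2; luciferase detection reagent; luminescence.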
HCMV antiviral: inhibitors of human cytomegalovirus; HFF cells, HCMV-luciferase reporter, 72 h; stronger effect = lower value; activity change, negative = inhibition, % at 57.5 µM; 410,000 tested, 4.5% active; in the data active = activity change below about -60%; inconclusive = no clear call, values can overlap the other calls; inactive = above about -39%; note: % is set by controls: 0 for no effect and ±100 for the full control effect
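HFF cells seeded 16 h at 37C, treated with compounds, infected with luciferase-reporter HCMV at MOI 1 PFU/cell; luciferase read at 72 h post infection, normalized to buffer-only and Salinomycin controls.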
Shiga inhibitor: inhibitors of Shiga toxin in Vero cells; Vero cells, Shiga toxin protein synthesis inhibition reporter; inhibition, % at 38.7 µM; 290,000 tested, 9.2% active; AID 2315; in the data active = inhibition mostly above about 28%, no sharp cut-off; inactive = mostly below about 43%; note: 0% is about no effect
Pf growth 48h: inhibits P. falciparum growth in the first generation, 48 h; P. falciparum luciferase growth in erythrocytes, 48 h; Potency, µM (titrated, usually from 28.7 µM), inactives show at the top dose activity change, negative = inhibition, most hits filed as inhibitors; 310,000 tested, 5.9% active; note: potency is the fitted concentration of half-maximal effect; % is set by controls: 0 for no effect and ±100 for the full control effect
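Firefly luciferase activity from engineered P. falciparum reports growth; inhibitors lower the luminescent signal. Cultures contained 2% hematocrit erythrocytes at 0.1% final parasitemia.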
* = called active by the depositor; i = inactive; ? = inconclusive; . = no result given; + = active, no number. Hits are enriched below; roughly 20% of the tested compounds scored in any of these assays. Unless noted, calls come from the whole dose curve; as a rule, active = well fitted inhibition curve with a large enough effect; inconclusive = small, poorly fitted or top-dose-only effect, or another doubt; inactive = no such curve, though single readings can be large or run the other way.

SMILES | CHX counter | Pf growth 96h | HCMV antiviral | Shiga inhibitor | Pf growth 48h
COCCN(C(=O)CSc1nnc2cc(C)c3ccccc3n12)c1c(N)n(Cc2ccccc2)c(=O)[nH]c1=O | -2 | -11% | -94* | -3 | ?
COc1ccc(Cc2nc3ccc(C(=O)NC(C)C)cc3o2)cc1 | . | . | 135 | . | .
COc1ccccc1C1CCN(c2cc(O)ccc2[N+](=O)[O-])CC1 | 1 | ? | -72* | -3 | ?
CCc1ccc(S(=O)(=O)c2nnn3c2nc(Nc2ccc(NC(C)=O)cc2)c2sccc23)cc1 | . | . | 11 | . | .
Cc1cc(N2CCC(C(=O)Nc3ccc(Cl)cc3)CC2)n2nc(C)c(-c3ccc(Cl)cc3)c2n1 | . | . | 6 | . | .
COc1cc(C(Nc2ccc(S(=O)(=O)NCC3CCCO3)cc2)C(=O)NC(C)(C)C)cc(OC)c1OC (centres undefined) | -4 | ? | 0 | -3 | 2.1µM*
CCOC(=O)c1cnc2cc(-c3ccc(Cl)cc3)nn2c1N | 27* | 123% | 48 | 35 | 34%
Cc1cccc(CNC(=O)c2ccc(NC(=O)N3CCSc4ccccc43)cc2)c1 | . | . | 8 | . | .
COc1cc2ccccc2cc1C(=O)Nc1ccc(C)cc1 | 26* | -17% | 272 | 75 | ?
Cc1oc2cc3oc(=O)c(CCC(=O)NCCCN4CCOCC4)c(C)c3cc2c1C | + | ? | 1 | 27 | -16%
CC1CCC2(CC1)NC(=O)N(CC(=O)Nc1ccc(C(N)=O)cc1)C2=O (centres undefined) | . | . | 58 | . | .
Cc1csc2nc(COc3ccc(NC(=O)COc4ccc(F)cc4)cc3)cc(=O)n12 | . | . | -20 | . | .
Nc1cccn2c(-c3ccc(Cl)c(Cl)c3)cnc12 | 74* | i | 88 | 92* | i
O=C(CSc1ccc2ccccc2n1)c1ccccc1 | 53* | 67% | 12 | 90* | 56%
C=CCn1c(O)c(/C(C)=N/NC(=S)Nc2ccccc2)c(=O)[nH]c1=O | 27* | ? | 35 | 60* | 13%
CCOc1ccc(C(=O)NC(=S)Nc2cccnc2)cc1 | 30* | 2% | 15 | 0 | 89%
Cc1ccc(NC(=O)c2c([N+](=O)[O-])cnn2C)cc1C | 5 | 55% | 7 | . | 3%
CS(=O)(=O)Nc1cc2c3c(c1)CCC(=O)N3CCC2 | -3 | 36% | 35 | -7 | 1%
COc1ccccc1C(=O)Nc1ccc(N2CCCCC2)cc1 | 45* | 109% | -8 | 65* | .
O=C(NCCc1ccc(C(F)(F)F)cc1)C1CCC(=O)N(CCc2cccc(F)c2)C1 (centres undefined) | 16* | 13% | -12 | 11 | 8%
O=C(Cn1cncn1)c1ccccc1 | -1 | 1% | 0 | 2 | 19%
COc1ccccc1NCc1nnc(-c2ccccc2)o1 | 20* | -92% | 18 | 14 | 0%
CC(C)c1ccc(NS(=O)(=O)c2ccc3nc(-c4ccccc4)[nH]c3c2)cc1 | . | . | -8 | . | .
O=C/C(=C\Nc1ccc(Br)cc1)c1nc2ccccc2o1 | -4 | ? | -23 | 4 | 20%
CC(C)NC(=O)c1c2c(nc3ccccc13)CCCC2 | -1 | -15% | 35 | -4 | 9%
O=C(Nn1cnnc1)c1ccc([N+](=O)[O-])cc1Cl | . | . | -18 | . | .
